Screening results as filed in PubChem BioAssay.
An excerpt weighted towards active compounds, which were near 17% of everything screened.
HT1080-NT tox – kills 2HG-producing HT-1080-NT fibrosarcoma cells; HT-1080-NT fibrosarcoma viability, CellTiter-Glo ATP luminescence, 48 h; Potency, µM (top dose mostly 46.1 µM), hits mostly cytotoxic; 360,000 compounds, 1.6% hits;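 also: NT is the 2HG producing partner of a matched IDH1 knockdown line; nearly all actives have a fitted effect of over 55% in size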
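Viability by CellTiter-Glo luminescence after 48 h compound exposure at 37C of HT-1080-NT cells (750/well, RPMI, 5% FBS). % activity scaled between DMSO wells and medium-only wells, then curve-fitted and categorized by curve class.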
HT1080 IDH1KD tx – toxicity to HT-1080 IDH1 knockdown cells (counter line) | HT-1080 IDH1 knockdown viability, ATP luminescence, 48 h | Potency, µM (highest dose often 46.1 µM), hits mostly cytotoxic | 360,000 compounds, 2% hits | AID 686971
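Cytotoxicity counter-line: IDH1KD HT-1080, 48 h, CellTiter-Glo. Curves classed by r2, magnitude and activity.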
TDP1 cell noCPT – qHTS for Inhibitors of human tyrosyl-DNA phosphodiesterase 1 (TDP1): qHTS in cells in absence of CPT; DT40 Tdp1-/- hTDP1 cells, no CPT, ATP luminescence, 48 h; Potency, µM (doses to about 46.2 µM), hits mostly inhibitors; 420,000 compounds, 15% hits; AID 686978, 2013; also: nearly all actives have a fitted effect of over 55% in size
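Stably hTDP1-transfected Tdp1-null chicken DT40 cells were treated with library compounds minus camptothecin and grown for at least 48 hr at 37 °C, after which cellular ATP was quantified by luminescence.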
HepG2 tox – HepG2 cytotoxicity, counter-screen for TGF-b inhibitors | Potency, µM (highest dose often 46.1 µM), usual class: cytotoxic | HepG2 CAGA-GFP viability, ATP luminescence, 18 h | AID 588856 | 410,000 compounds, 0.76% hits
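CellTiter-Glo luminescence gave cytotoxicity after 18 hours at 37 degrees C. The cells were HepG2 CAGA-GFP in 1% FBS DMEM, stimulated with 500 pg/mL TGF-beta after compound addition. %Activity was normalised to no-cell wells (complete cell-killing) and DMSO (no toxicity), and curves were fitted and classified.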
DT40 TDP1 CPT – growth inhibition of DT40 Tdp1-/-;hTDP1 cells with camptothecin (screen for TDP1 inhibitors); Potency, µM (titrated, usually from 46.2 µM), usual class: inhibitors; chicken DT40 Tdp1-/-;hTDP1 cells + 20 nM CPT, ATP luminescence, 48 h; AID 686979; 420,000 compounds, 12% hits; also: nearly all actives have a fitted effect of over 55% in size
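Chicken DT40 Tdp1-/- cells complemented with human TDP1, 400 cells/well, exposed to compounds plus 20 nM camptothecin for at least 48 h at 37 C; viability read as ATP content by CellTiter-Glo luminescence.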
TGFb inhibitor – blocks TGF-b signaling; HepG2 CAGA-GFP TGF-b/SMAD3 reporter, GFP fluorescence, 18 h; TGF-beta stimulated, 500 pg/mL final; Potency, µM (series often up to 46.1 µM), actives largely listed as inhibitors; 410,000 compounds, 1.2% hits; AID 588855; also: nearly all actives have a fitted effect of over 65% in size
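Cell-based qHTS in HEPG2 carrying a CAGA-GFP Smad reporter; compounds added before 500 pg/mL final TGF-beta, 18 h incubation at 37 degrees C, GFP fluorescence quantified per cell by imaging cytometry.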
Hits are given with their value; 0 = inactive; ? = inconclusive; - = no result shown; [ ] = dose if it differs, or a comment. Calls follow the shape of the dose curve; as a rule, active = well fitted curve in the direction sought with a large enough effect; inconclusive = small, poorly fitted or top-dose-only effect, or another doubt; inactive = no such curve, though single readings can be large; an effect the other way counts as inactive or inconclusive.

SMILES | HT1080-NT tox | HT1080 IDH1KD tx | TDP1 cell noCPT | HepG2 tox | DT40 TDP1 CPT | TGFb inhibitor
Cc1ccc(C(=O)NNc2c3ccccc3nc3ccccc23)cc1 | 0 | ? | 10.3µM | 0 | 13µM | 0
CN(Cc1c(F)cccc1Cl)C(=O)c1cccc(S(=O)(=O)NCc2ccccc2)c1 | 0 | 0 | 18µM | 0 | 23µM | 0
COc1ccccc1NS(=O)(=O)c1cccc(NC(=O)C2CC2)c1 | 0[9.24 µM] | 0 | 0 | 0 | ? | 0
Cc1ccc(-c2csc(N3CCC(NS(=O)(=O)c4ccc5c(c4)OCCO5)CC3)n2)cc1 | 0 | 0 | 15µM | 0 | ? | 0
O=C(Nc1ccccc1N1CCN(C(=O)c2ccccc2)CC1)c1ccc([N+](=O)[O-])o1 | ? | 16µM | 15µM | 0 | 21µM | 11µM
C#CCOc1ccc(/C=N/NC(=O)c2cccnc2)cc1OCC | 0 | 0 | 0 | 0 | 0 | 0
CC(C)(C)c1nc(SCC(=O)NNC(=O)c2ccccc2)c2ccccc2n1 | ? | ? | ? | 0 | ? | ?
COc1ccc(-c2cc3ccccc3n2CC(O)CNC(CO)(CO)CO)cc1 (stereo not drawn) | 0 | 0 | ? | 0 | ? | 0
O=C(Nc1ccc(S(=O)(=O)N2CCOCC2)cc1)c1ccc(Cl)cc1 | 0 | 0 | 21µM | 0 | 21µM | 0
S=c1[nH]c(-c2ccccc2)cn1/N=C/c1cccs1 | 0 | 0 | 8.2µM | 0 | 0 | 0
CC1=C(C(=O)N2CCOCC2)CC(CC(=O)NC(c2ccccc2)c2ccccc2)C(=O)N1Cc1ccc(F)cc1 (stereo not drawn) | 0 | 0 | ? | 0 | 0 | 0
CN(CC(=O)NC1(C)CCS(=O)(=O)C1)S(=O)(=O)c1ccc(Cl)cc1 (stereo not drawn) | 0 | 0 | 0 | 0 | 0 | 0
Cc1cccc(CCn2c(=O)c3ccccc3n(Cc3cccc(F)c3)c2=O)c1 | - | - | 23µM | 0 | 18µM | 0
CC(C)(C)c1nnc(N/N=C/c2ccccc2)n(N)c1=O | 0 | 0 | ? | 0 | 0 | 0
O=[N+]([O-])c1cccc(S(=O)(=O)Nc2ccccn2)c1 | 0 | 0 | 0 | 0 | 0 | 0
CCN(CC)c1nn2c(=O)c(C(=O)NCCc3ccc(C)cc3)cnc2s1 | - | - | ? | 0 | ? | 0
CCOC(=O)c1c(C)sc2c1N(C(=O)CCl)c1cc(Cl)ccc1S2 | 23µM | 18µM | 4.1µM | 0 | 4.1µM | ?
CC(=O)c1cccc(NC(=O)CSc2nnc(C(C)N(C)C)n2Cc2ccccc2)c1 (stereo not drawn) | 0 | 0 | 23µM | 0 | ? | 0
COc1ccccc1-c1nnc2sc(-c3ccc(N(C)C)cc3)nn12 | 0.92µM | 0.52µM | 0.082µM | 0 | 0.0073µM | ?
COc1ccccc1CNC(=O)CN(C)CC(=O)Nc1cccc(F)c1 | 0 | 0 | ? | 0 | ? | 0
CCc1ccccc1NC(=S)NNC(=O)c1ccccc1Cl | 0 | 0 | 5.8µM | 0 | 6.5µM | 0
CCOC(=O)N1CCN(Cc2nc3cc(NC(=O)c4ccc(OC)cc4)ccc3n2C(C)C)CC1 | - | - | ? | 0 | 4.1µM | ?
COc1ccc(C(=O)Nc2cc(-c3ccccc3)nn2-c2ccccc2F)cc1 | 0 | 0 | ? | 0 | 23.1µM | ?
Cc1cccc(CCN(CC(=O)NC2CCCCC2)C(=O)c2csnn2)c1 | 0 | 0 | 0 | 0 | 0 | 0
CC1CCN(CC(=O)n2c3c(c4ccccc42)CCCC3)CC1 | ? | ? | ? | 0 | ? | 0
C=CCN1[C@@H](C(C)C)COCCS1(=O)=O | - | - | 0 | 0 | 0 | 0
